Common to all, as to experiment: DAPPL (digital affinity profiling via proximity ligation, sequencing); 10 mM Tris-HCl pH 7.5, 50 mM NaCl, 1 mM DTT, 4% glycerol, room temperature, 30 min; GST-TFs on glutathione beads, 16-mer random dsDNA library, 0.1% formaldehyde crosslink after washing; high values mean tight binding
One assay deals with T1, FEV (Homo sapiens, UniProt Q99581 1-238).
T1 sequence: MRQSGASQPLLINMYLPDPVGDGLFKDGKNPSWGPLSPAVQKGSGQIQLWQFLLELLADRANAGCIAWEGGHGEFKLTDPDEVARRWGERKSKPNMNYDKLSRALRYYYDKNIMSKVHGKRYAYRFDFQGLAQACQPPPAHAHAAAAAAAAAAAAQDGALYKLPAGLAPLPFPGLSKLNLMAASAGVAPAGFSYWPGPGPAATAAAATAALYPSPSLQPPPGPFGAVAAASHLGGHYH
Conditions: protein: recombinant; tags: N-terminal GST; dsDNA, one strand shown. The gist of the method:
(§1)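 After expression in yeast as GST fusions, human transcription factors were bound to glutathione beads, DNA-barcoded and mixed with a tag-only sample. The pools were incubated with 200 nmole of a 16-mer random double-stranded DNA library in Tris/NaCl/DTT/glycerol buffer (30 min, room temperature), washed and crosslinked with 0.1% formaldehyde. Proximity ligation with BsaI/T4 ligase ran for 1 h at 37 °C, before PCR amplification and sequencing on an Illumina NextSeq500. Binding signal is a hexamer's read frequency for a factor divided by its frequency for the tag-only sample.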

A further assay addresses ETV5 (Homo sapiens, UniProt P41161 1-510). Conditions: protein: recombinant; tags: N-terminal GST; dsDNA, one strand shown. The gist of the method:
as §1

The target of a further assay is HSF1 (Homo sapiens, UniProt Q00613 1-529). Conditions: protein: recombinant; tags: N-terminal GST; chain copies: 3; dsDNA, one strand shown. The gist of the method:
as §1

The next assay addresses T2, SPIC (Homo sapiens, UniProt Q8N5J4 1-248).
T2 sequence: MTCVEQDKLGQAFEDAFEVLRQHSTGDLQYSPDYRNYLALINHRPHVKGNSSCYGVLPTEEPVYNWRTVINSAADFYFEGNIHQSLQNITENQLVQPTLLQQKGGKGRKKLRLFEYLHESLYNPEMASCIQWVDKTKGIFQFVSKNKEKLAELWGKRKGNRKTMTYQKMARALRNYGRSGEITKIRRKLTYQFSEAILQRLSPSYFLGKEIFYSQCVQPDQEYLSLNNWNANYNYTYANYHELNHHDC
Conditions: protein: recombinant; tags: N-terminal GST; dsDNA, one strand shown. The gist of the method: as §1

For the next assay, the target named is ELF4 (Homo sapiens, UniProt Q99607 1-663). Conditions: protein: recombinant; tags: N-terminal GST; dsDNA, one strand shown. Put shortly: as §1
The target of another assay is T3, ELK4 (Homo sapiens, UniProt P28324-2 1-405).
T3 sequence: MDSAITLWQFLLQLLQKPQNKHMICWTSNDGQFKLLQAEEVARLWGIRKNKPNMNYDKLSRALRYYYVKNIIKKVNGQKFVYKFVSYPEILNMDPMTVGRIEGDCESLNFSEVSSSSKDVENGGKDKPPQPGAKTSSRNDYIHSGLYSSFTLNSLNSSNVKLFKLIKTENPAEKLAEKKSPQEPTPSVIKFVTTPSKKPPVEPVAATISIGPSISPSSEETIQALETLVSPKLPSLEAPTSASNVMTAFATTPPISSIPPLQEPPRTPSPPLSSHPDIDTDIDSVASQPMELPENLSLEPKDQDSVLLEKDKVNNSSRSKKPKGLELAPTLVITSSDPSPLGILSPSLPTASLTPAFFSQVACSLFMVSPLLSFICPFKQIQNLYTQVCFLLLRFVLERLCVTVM
Conditions: protein: recombinant; tags: N-terminal GST; dsDNA, one strand shown. Put shortly:
as §1

The target of the next assay is T4, ETV2 (Homo sapiens, UniProt O00321 1-342).
T4 sequence: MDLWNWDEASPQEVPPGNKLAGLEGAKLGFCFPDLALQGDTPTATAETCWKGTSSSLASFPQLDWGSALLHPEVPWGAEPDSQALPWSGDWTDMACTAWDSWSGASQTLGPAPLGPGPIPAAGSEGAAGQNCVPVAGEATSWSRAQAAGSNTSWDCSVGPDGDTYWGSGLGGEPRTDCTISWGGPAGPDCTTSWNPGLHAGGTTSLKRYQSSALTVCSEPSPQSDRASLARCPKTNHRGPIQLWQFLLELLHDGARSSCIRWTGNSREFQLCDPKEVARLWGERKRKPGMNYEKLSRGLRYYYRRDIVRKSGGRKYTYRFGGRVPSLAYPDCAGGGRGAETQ
Conditions: protein: recombinant; tags: N-terminal GST; dsDNA, one strand shown. The gist of the method:
as §1

Another assay addresses T5, ELF3 (Homo sapiens, UniProt P78545 1-371).
T5 sequence: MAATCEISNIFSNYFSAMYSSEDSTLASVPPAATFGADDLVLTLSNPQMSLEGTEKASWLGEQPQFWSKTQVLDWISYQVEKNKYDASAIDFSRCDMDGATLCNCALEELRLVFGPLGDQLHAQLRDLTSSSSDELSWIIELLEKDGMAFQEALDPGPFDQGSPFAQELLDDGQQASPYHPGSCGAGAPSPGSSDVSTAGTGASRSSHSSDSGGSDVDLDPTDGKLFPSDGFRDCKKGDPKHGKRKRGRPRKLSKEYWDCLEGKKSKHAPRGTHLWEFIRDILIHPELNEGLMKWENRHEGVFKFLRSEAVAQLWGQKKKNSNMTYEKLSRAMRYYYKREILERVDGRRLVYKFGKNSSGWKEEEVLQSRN
Conditions: protein: recombinant; tags: N-terminal GST; dsDNA, one strand shown. The gist of the method: as §1

The target in another assay is CRX (Homo sapiens, UniProt O43186 1-299). Conditions: protein: recombinant; tags: N-terminal GST; dsDNA, one strand shown. Put shortly: as §1
The next assay deals with ETV1 (Homo sapiens, UniProt P50549 1-477). Conditions: protein: recombinant; tags: N-terminal GST; dsDNA, one strand shown. Put shortly: as §1
For a further assay, the target named is T6, ERF (Homo sapiens, UniProt P50548 1-548).
T6 sequence: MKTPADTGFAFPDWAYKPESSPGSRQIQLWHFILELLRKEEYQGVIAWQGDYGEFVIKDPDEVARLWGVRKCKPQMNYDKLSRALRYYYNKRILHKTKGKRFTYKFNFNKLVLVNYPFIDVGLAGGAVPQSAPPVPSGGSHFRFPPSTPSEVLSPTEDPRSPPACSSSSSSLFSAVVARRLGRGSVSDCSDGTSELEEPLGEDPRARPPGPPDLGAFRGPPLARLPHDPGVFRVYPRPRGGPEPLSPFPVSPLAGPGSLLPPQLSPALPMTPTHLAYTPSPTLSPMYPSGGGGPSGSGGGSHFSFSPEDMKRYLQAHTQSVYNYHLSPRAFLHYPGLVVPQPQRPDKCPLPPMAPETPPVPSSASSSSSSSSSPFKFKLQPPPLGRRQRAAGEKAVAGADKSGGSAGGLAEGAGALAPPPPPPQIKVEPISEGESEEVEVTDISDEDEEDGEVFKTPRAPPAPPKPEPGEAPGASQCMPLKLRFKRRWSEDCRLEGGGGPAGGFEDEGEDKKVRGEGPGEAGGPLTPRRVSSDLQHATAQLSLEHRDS
Conditions: protein: recombinant; tags: N-terminal GST; dsDNA, one strand shown. The gist of the method:
as §1

The target in another assay is T7, ETV3L (Homo sapiens, UniProt Q6ZN32 1-361).
T7 sequence: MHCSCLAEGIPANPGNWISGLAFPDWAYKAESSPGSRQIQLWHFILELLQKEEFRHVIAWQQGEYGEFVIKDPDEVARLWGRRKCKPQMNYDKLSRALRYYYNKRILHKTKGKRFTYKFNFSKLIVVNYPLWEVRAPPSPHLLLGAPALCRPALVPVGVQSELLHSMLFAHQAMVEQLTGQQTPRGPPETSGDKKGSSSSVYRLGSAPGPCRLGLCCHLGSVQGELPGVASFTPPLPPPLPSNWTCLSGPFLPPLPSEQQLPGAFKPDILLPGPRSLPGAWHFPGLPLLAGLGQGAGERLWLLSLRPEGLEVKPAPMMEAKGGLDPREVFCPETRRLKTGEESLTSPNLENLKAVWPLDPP
Conditions: protein: recombinant; tags: N-terminal GST; dsDNA, one strand shown. Put shortly:
as §1

For the next assay, the target named is T8, ETS2 (Homo sapiens, UniProt P15036 1-469).
T8 sequence: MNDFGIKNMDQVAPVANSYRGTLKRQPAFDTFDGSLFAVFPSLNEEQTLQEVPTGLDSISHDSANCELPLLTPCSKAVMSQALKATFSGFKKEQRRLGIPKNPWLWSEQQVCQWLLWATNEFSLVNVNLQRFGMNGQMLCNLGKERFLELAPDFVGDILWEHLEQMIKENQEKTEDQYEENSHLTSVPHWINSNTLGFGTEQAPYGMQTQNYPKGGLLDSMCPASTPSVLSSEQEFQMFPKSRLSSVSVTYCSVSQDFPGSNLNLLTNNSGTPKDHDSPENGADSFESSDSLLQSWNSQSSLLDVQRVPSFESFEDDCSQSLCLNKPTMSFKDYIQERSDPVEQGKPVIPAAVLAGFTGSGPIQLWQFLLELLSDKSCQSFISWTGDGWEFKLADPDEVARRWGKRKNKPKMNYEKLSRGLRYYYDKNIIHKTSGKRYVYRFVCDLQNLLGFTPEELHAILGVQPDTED
Conditions: protein: recombinant; tags: N-terminal GST; dsDNA, one strand shown. The gist of the method: as §1

For the next assay, the target named is T9, SPDEF (Homo sapiens, UniProt O95238 1-335).
T9 sequence: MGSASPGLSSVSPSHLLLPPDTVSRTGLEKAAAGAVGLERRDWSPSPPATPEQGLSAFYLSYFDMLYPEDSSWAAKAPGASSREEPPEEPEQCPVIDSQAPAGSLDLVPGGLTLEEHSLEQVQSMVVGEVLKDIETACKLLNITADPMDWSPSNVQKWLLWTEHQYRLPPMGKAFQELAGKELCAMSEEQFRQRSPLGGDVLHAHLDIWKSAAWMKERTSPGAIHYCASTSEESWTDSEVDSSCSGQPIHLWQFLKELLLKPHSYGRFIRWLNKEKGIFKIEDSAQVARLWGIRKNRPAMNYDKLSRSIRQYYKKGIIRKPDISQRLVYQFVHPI
Conditions: protein: recombinant; tags: N-terminal GST; dsDNA, one strand shown. The gist of the method: as §1

Another assay concerns the target T10, ETV7 (Homo sapiens, UniProt Q9Y603 1-341).
T10 sequence: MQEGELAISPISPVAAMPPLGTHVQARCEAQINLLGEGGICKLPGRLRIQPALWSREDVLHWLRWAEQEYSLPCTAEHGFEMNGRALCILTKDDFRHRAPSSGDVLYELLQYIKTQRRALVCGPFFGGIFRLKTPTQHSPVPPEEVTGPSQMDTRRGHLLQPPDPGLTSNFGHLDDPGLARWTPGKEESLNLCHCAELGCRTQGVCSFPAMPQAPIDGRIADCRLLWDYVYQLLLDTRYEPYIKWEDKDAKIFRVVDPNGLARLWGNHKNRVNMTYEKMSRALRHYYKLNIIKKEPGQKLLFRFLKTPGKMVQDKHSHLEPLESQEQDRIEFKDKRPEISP
Conditions: protein: recombinant; tags: N-terminal GST; dsDNA, one strand shown. Put shortly:
as §1

In a further assay the target is T11, ELF5 (Homo sapiens, UniProt Q9UKW6-2 1-255).
T11 sequence: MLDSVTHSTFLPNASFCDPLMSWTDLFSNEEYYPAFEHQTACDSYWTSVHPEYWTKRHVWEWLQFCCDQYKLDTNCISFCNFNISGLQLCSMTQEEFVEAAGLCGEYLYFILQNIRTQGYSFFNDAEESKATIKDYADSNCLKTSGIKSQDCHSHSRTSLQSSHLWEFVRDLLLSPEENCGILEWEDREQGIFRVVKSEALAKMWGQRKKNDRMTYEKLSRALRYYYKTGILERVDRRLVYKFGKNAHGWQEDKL
Conditions: protein: recombinant; tags: N-terminal GST; dsDNA, one strand shown. The gist of the method: as §1

The next assay deals with T12, ETV3 (Homo sapiens, UniProt P41162-2 1-143).
T12 sequence: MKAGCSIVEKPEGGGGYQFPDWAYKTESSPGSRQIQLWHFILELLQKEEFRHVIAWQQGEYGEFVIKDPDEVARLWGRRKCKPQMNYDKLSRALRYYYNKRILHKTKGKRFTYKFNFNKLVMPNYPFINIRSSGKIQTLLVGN
Conditions: protein: recombinant; tags: N-terminal GST; dsDNA, one strand shown. Put shortly: as §1

For the next assay, the target named is ETV6 (Homo sapiens, UniProt P41212 1-452). Conditions: protein: recombinant; tags: N-terminal GST; dsDNA, one strand shown. Put shortly:
as §1

ELF4, sequence (Q99607 whole entry): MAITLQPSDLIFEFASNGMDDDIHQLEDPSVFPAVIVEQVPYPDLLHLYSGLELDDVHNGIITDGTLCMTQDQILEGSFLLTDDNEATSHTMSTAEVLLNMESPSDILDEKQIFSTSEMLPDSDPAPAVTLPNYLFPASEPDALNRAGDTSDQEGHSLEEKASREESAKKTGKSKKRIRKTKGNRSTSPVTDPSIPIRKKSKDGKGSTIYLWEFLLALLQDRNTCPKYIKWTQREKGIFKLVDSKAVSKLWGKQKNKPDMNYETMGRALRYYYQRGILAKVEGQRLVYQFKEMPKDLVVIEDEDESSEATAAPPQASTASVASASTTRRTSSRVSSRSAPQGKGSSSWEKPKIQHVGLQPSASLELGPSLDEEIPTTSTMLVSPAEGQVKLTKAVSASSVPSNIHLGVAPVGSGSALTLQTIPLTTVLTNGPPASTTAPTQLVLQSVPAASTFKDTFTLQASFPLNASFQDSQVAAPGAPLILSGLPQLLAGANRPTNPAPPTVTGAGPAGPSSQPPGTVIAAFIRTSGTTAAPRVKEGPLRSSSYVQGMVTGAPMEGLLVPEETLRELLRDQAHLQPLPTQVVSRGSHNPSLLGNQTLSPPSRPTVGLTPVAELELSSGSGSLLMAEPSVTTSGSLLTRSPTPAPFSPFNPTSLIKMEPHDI
HSF1, sequence (Q00613 whole entry): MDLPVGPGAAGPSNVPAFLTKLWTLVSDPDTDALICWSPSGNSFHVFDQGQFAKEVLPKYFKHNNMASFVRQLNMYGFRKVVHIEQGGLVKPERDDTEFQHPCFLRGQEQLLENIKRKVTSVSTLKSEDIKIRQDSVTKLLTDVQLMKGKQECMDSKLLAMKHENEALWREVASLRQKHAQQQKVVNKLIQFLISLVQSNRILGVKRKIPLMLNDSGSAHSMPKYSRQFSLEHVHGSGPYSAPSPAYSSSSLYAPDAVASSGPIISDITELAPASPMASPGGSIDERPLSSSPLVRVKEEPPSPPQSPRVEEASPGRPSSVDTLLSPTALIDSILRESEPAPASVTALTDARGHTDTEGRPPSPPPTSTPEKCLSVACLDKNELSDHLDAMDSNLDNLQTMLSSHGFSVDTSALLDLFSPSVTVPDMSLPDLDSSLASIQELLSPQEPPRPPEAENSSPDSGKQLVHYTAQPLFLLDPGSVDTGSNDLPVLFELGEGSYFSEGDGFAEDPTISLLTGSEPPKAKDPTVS
ETV5, sequence (P41161 whole entry): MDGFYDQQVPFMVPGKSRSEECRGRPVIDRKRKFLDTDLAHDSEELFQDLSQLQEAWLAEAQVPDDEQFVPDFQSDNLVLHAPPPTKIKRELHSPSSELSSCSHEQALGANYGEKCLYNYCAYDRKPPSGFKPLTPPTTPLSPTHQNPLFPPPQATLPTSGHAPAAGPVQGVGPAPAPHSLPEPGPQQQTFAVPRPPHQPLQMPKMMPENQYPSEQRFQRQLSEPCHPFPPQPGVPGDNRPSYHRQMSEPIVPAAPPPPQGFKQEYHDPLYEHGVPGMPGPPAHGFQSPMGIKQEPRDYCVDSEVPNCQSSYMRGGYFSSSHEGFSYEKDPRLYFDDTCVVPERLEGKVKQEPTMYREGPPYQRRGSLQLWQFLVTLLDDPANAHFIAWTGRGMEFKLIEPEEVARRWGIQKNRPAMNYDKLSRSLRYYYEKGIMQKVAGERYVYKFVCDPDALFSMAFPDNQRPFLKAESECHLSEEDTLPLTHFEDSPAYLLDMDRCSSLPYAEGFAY
CRX, sequence (O43186 whole entry): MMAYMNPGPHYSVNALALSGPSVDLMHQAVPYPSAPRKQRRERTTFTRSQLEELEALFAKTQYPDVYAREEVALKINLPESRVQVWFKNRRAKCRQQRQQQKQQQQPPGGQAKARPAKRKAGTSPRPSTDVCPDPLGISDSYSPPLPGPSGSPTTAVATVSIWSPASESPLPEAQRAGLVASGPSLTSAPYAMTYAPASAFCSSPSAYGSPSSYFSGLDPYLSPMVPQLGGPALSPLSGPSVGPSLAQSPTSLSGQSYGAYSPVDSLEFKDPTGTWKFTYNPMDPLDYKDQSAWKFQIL
ETV6, sequence (P41212 whole entry): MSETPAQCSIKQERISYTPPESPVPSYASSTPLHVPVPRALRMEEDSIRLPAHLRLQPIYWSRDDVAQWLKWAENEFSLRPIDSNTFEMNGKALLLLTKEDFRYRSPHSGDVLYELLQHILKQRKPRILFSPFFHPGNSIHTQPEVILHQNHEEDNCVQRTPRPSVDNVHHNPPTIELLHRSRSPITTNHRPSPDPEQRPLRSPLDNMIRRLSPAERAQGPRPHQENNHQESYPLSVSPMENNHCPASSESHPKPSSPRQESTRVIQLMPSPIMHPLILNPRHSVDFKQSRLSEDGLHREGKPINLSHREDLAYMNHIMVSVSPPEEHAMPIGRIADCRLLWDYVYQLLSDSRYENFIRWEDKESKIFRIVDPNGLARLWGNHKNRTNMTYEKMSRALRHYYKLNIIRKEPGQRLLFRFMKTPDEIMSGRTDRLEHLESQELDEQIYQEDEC
ETV1, sequence (P50549 whole entry): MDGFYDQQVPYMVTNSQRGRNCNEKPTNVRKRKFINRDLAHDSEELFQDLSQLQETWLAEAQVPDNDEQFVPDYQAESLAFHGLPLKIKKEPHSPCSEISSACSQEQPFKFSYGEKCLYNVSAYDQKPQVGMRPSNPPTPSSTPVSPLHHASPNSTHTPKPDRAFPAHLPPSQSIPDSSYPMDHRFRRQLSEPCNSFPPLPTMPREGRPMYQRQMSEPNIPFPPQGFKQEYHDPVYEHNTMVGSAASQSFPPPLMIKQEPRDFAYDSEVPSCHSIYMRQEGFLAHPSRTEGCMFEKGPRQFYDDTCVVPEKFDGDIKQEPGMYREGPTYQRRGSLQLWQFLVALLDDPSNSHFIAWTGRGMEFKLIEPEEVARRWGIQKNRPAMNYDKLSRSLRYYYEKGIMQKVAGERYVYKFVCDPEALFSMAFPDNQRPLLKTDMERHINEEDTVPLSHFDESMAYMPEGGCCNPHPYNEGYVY

As for ATATCA, the binding signal in the assay with FEV is 1.1 fold enrichment (6-mer frequency, TF over GST control); in the assay with ETV5 it was 1.19 fold enrichment (6-mer frequency, TF over GST control); in the assay with HSF1 it was 1.04 fold enrichment (6-mer frequency, TF over GST control); in the assay with SPIC, 1.21 fold enrichment (6-mer frequency, TF over GST control); with ELF4, 1.19 fold enrichment (6-mer frequency, TF over GST control); in the assay with ELK4, 1.16 fold enrichment (6-mer frequency, TF over GST control). The binding signal with ETV2 is 1.29 fold enrichment (6-mer frequency, TF over GST control); with ELF3, 1.08 fold enrichment (6-mer frequency, TF over GST control); with CRX, 1.13 fold enrichment (6-mer frequency, TF over GST control); with ETV1, 1.14 fold enrichment (6-mer frequency, TF over GST control); in the assay with ERF it was 1.19 fold enrichment (6-mer frequency, TF over GST control); with ETV3L, 1.1 fold enrichment (6-mer frequency, TF over GST control). Moreover, the binding signal with ETS2 was 1.2 fold enrichment (6-mer frequency, TF over GST control); with SPDEF, 1.2 fold enrichment (6-mer frequency, TF over GST control); with ETV7, 1.13 fold enrichment (6-mer frequency, TF over GST control); in the assay with ELF5, 1.11 fold enrichment (6-mer frequency, TF over GST control); with ETV3, 1.23 fold enrichment (6-mer frequency, TF over GST control); with ETV6 it was 1.18 fold enrichment (6-mer frequency, TF over GST control).

The record behind these values is PMC7862700, “An all-to-all approach to the identification of sequence-specific readers for epigenetic DNA modifications on cytosine”.
